# Assay outcomes as filed in PubChem BioAssay.
# Most compounds without a hit are left out; they make up all but 9.2% or so of the library.
# ELG1 genotox = inducers of genotoxicity in HEK293T ELG1-luciferase cells. HEK293T ELG1-luciferase reporter, luminescence, 16 h. Potency, µM (highest dose often 46 µM), for inactives: at the top dose activity change, positive = activation, actives largely listed as activators. actives 1.3% (n = 330,000). AID 504466; note: % of control where 0% means no effect; nearly all actives have a fitted effect of over 60% in size
#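 Step 1: seed 2,000 HEK293T ELG1-luciferase cells per well. Step 2: add compound or DMSO, incubate 16 hr at 37 °C. Step 3: ONE-Glo, 30 min at room temperature, read luminescence.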
# ELG1 DNA repair = ELG1-dependent DNA repair inhibition; Potency, µM (highest dose often 46.1 µM), for inactives: at the highest dose activity change, negative = inhibition, hits mostly inhibitors; HEK293T ELG1-luciferase reporter, luminescence, 16 h; DNA damage induced by 5-fluorouridine; AID 504467; actives 2.3% (n = 330,000); note: % is set by controls: 0 for no effect and ±100 for the full control effect; nearly all actives have a fitted effect of over 55% in size
#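 In this reporter screen, reduction of luminescence relative to DMSO vehicle indicated activity. Compounds and 5-fluorouridine were added together to 2,000 cells per well, incubated for 16 hr at 37 °C, then developed with ONE-Glo.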
# NPC1 prom act = NPC1 promoter activation | actives 2.4% (n = 320,000) | Huh7 NPC1 promoter luciferase reporter, 24 h | Potency, µM (series often up to 9.22 µM), without a hit: top-dose activation, actives largely listed as activators; note: % of control where 0% means no effect; nearly all actives have a fitted effect of over 60% in size
#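 Stably transfected Huh7 (NPC1 promoter→luciferase), 1500 cells/well in Opti-MEM + 10% FBS, 2 h settle, then compound 24 h at 37 °C. Luminescence after 10 min with Amplite reagent.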
# Rab9 promoter act = Rab9 promoter activation; AID 485297; actives 2.8% (n = 320,000); Huh7 Rab9 promoter-luciferase reporter, luminescence, 24 h; Potency, µM (titrated, usually from 9.22 µM), without a hit: at the highest dose activation, negative = inhibition, actives largely listed as activators; note: % of control where 0% means no effect; nearly all actives have a fitted effect of over 60% in size
#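 Cell-based reporter: Huh7 stable for Rab9 promoter-driven luciferase, plated in reduced-serum medium with 10% FBS at 1500 cells/well, compound-treated 24 h at 37 °C, luminescence read after 10 min reagent.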
# FLuc counter = inhibits or activates purified firefly luciferase, miR-21 counter-screen; purified FLuc, Km substrates, luminescence inhibition; AID 588342; actives 6.9% (n = 360,000); Potency, µM (series often up to 57.5 µM), for the others: at the highest dose activity change, negative = inhibition, most hits filed as inhibitors; P08659;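 note: plate controls were vehicle for no effect and reference inhibitor for full effect; nearly all actives have a fitted effect of over 55% in size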
# Target sequence (P08659 whole entry, looked up): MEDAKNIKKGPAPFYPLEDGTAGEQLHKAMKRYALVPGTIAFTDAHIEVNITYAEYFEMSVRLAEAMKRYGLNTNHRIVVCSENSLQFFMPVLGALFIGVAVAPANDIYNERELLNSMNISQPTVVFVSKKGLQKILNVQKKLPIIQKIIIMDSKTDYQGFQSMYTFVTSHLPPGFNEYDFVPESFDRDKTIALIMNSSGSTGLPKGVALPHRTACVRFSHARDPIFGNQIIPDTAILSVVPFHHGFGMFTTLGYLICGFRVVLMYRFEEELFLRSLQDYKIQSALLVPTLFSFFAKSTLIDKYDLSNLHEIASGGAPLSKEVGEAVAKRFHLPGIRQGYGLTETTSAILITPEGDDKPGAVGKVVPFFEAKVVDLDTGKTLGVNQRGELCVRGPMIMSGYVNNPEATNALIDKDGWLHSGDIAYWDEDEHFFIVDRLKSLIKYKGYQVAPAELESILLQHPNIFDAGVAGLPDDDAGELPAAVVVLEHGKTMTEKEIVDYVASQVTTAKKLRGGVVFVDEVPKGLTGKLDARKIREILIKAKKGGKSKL
#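 Biochemical qHTS of compounds, final roughly 60 µM downward over six points, against 10 nM purified firefly luciferase using Km concentrations of substrates (10 uM D-luciferin, 10 uM ATP) in Tris acetate pH 7.5 buffer; luminescence output.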
# SMN2 splice enh = SMN2 splice variant enhancement; HEK293 SMN2-luciferase splicing reporter, luminescence, 30-36 h; Potency, µM (top dose mostly 46.1 µM), for the others: at the top dose activity change, positive = activation, actives largely listed as activators; actives 2.8% (n = 210,000); AID 1458; note: % of control where 0% means no effect; nearly all actives have a fitted effect of over 55% in size
#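 HEK293 cells carry an SMN2 […]–luciferase reporter in which exon 7 inclusion puts luciferase in frame. Cells were plated 10-12 h before compound addition, then incubated 30-36 h at 37C. ONE-Glo luminescence was read; sodium butyrate at 4.5 mM final served as control.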
# The depositor's hits bear a star; ? = inconclusive; · = no result shown; [ ] = another dose, or the depositor's remark. Calls come from the whole dose curve; as a rule, active = well fitted curve in the direction sought with a large enough effect; inconclusive = small, poorly fitted or top-dose-only effect, or another doubt; inactive = no such curve, though single readings can be large; an effect the other way counts as inactive or inconclusive. Potency is the fitted concentration of half-maximal effect.
SMILES,ELG1 genotox,ELG1 DNA repair,NPC1 prom act,Rab9 promoter act,FLuc counter,SMN2 splice enh
COc1ccc(NC(=O)/C(C#N)=C\c2ccc(OCc3ccc(C(=O)O)cc3)c(OC)c2)cc1,?,?,-4%,-3%,-19%,27%
Cc1cccc(NC(=O)c2cnc3ccccn3c2=O)c1,0.41µM*,?,0.63µM*,0.32µM*,0.67µM*,0.71µM*
COc1ccc(CNC(=O)C[C@H]2C[C@H](C(=O)N3CCCCC3)[C@@]3(C)c4[nH]c5cc(-c6ccco6)ccc5c4CCN3C2=O)cc1OC,-10%,21µM*,·,·,·,·
O=C(Nc1ccc(CN2CCOCC2)cc1)c1ccc2ccccc2c1,?,?,1µM*,1.4µM*,8.5µM*,·
O=C(COC(=O)c1cc(Cl)ccc1O)NC(=O)NCc1ccccc1,-3%,?,-1%,7%,2%,·
Cn1c(=O)c2c(nc(NCC3CCCC(CN)C3)n2Cc2ccc(Cl)cc2Cl)n(C)c1=O (configuration not stated),?,-17%,-2%,-3%,2%,·
CCOC(=O)C1=C(CC)Nc2ccccc2N/C1=N\S(=O)(=O)c1cccc(C(C)=O)c1,-1%,0%,·,·,·,·
Cc1ccccc1C1=N/C(=C/c2cccs2)C(=O)O1,0%,22%,0%,3%,3.4µM*,-21%
Cc1ccc(N(Cc2ccccc2)C(=O)c2ccc(Cl)c(S(=O)(=O)N3CCOCC3)c2)cc1,-28%,?,-1%,2%,?,·
CCCc1cc(C(=O)N(C2CCCCC2)C2CCCCC2)no1,-8%,-19%,-3%,-7%,3%,-11%
O=C1NC2(C=Cc3c(ccc4ccccc34)O2)Oc2ccccc21 (configuration not stated),15%,?,?,28%,6µM*,-5%
CCc1ccc(-c2cc(C(=O)N/N=C/c3ccco3)[nH]n2)cc1,-7%,8%,13%,1%,?,0%
Cc1ccc(OCC(=O)Nc2ccc(OCc3cc(=O)n4cccc(C)c4n3)cc2)cc1C,·,·,·,·,-2%,·
Cc1ccc(OC(=O)c2cccc(S(=O)(=O)N(C)C)c2)c(-n2nc3ccccc3n2)c1,4.6µM*,?,3.5µM*,2.8µM*,-17%,?
O=C(Nn1nnnc1Nc1ccccc1)C12CC3CC(CC(C3)C1)C2,-4%,?,-1%,-4%,-2%,22µM*
COc1ccc2nc(-c3ccccc3)cc(C(=O)N3CCC3)c2c1,-4%,-27%,-1%,1%,?,·
O=C1c2cc([N+](=O)[O-])ccc2-c2ccc3c4ccc5c6c(ccc(c7ccc1c2c73)c64)C(=O)c1cc([N+](=O)[O-])ccc1-5,·,·,·,·,·,5%[9.22 µM]
CCOc1ccc(CNC(=O)c2cccn2-c2nnc(N3CCCCC3)s2)cc1OC,·,·,·,·,-9%,·
CCOc1ccc(NC(=O)c2ccc(N)cc2)cc1,?,?,?,?,9.5µM*,?
Cc1cccc(C(=O)Nc2nc(C)c(C(=O)Nc3ccc4c(c3)CCC4)s2)c1,9%,?,0%,-3%,6.7µM*,?
Cc1ccc(S(=O)(=O)N2CCOCC2)cc1C(=O)Nc1ccc(-c2cn3ccsc3n2)cc1,-9%,18µM*,-1%,-3%,?,-49%
COC(=O)c1[nH]c2ccccc2c1NC(=O)CN1CCN(C/C=C/c2ccccc2)CC1,-11%,8.2µM*,1%,0%,-2%,-26%
CC(C)(C)c1ccc2c(c1)C(=O)c1ccccc1C2=O,?,?,0.89µM*,0.56µM*,1.3µM*,·
CCn1ncc2c(OCc3ccc(C#N)cc3)cc(C)nc21,0%,26µM*,-2%,-13%,-1%,-12%
Cc1ccc(/C(N)=N/OC(=O)c2ccc(Cl)cc2Cl)cc1,?,?,3.2µM*,2.5µM*,1.1µM*,11µM*
SMILES,ELG1 genotox,ELG1 DNA repair,NPC1 prom act,Rab9 promoter act,FLuc counter,SMN2 splice enh
S=C1NC2(CCS1)Oc1ccccc1C1CC(c3ccccc3)=NN12 (configuration not stated),6%,?,1%,1%,27µM*,·
COc1ccc(OC)c(NC(=O)c2sc3ncnc(N4CCN(c5ccccn5)CC4)c3c2C)c1,-9%,2.6µM*,0%,3%,-2%,·
c1ccc(-c2noc(-c3cccc4ccccc34)n2)nc1,?,?,?,28%,0.76µM*,16µM*
Cc1ccc(OC(=O)c2ccc(S(=O)(=O)N(C)C)cc2)c(-n2nc3ccccc3n2)c1,?,?,4µM*,1.4µM*,?,?
COc1ccc(-c2cc3nnc(-c4ccccc4)nc3s2)cc1,?,?,22%,?,0.17µM*,0.71µM*
CC(=O)NC12CC3CC(C1)CC(C(=O)Oc1ccc(N(C)S(=O)(=O)c4cc(C)ccc4C)cc1)(C3)C2,-5%,-4%,-3%,-1%,-9%,·
COC(=O)c1cc(NC(=O)/C=C/c2ccccc2)ccc1O,7%,?,?,?,11µM*,·
Nc1ccc2nc(-c3ccc(-c4nc5ccc(N)cc5[nH]4)cc3)[nH]c2c1,-5%,-14%,-6%,-1%,-16%,·
COc1ccc(OCC(=O)O/N=C(\N)Cc2cccs2)cc1,5%,?,6%,3%,?,-7%[1.84 µM]
COc1ccc(C)cc1NC(=O)C1CCCN(S(=O)(=O)c2ccc3c(c2)CCCN3C(C)=O)C1 (configuration not stated),-1%,-6%,-2%,-7%,0%,·
O=C(COC(=O)c1ccc(O)cc1O)NC12CC3CC(CC(C3)C1)C2,-1%,?,18%,23%,?,·
CN(C)CCCN1CCC2(CCC(C(C)(C)C)CC2)CC1,·,·,·,·,·,-12%[9.22 µM]
O=C(/C(=C(\O)c1ccccc1)c1nc2ccccc2[nH]1)c1ccccc1,-9%,-20%,-5%,19%,0%,·
COc1ccc2nc(NC(=O)CSc3nnc(N)s3)sc2c1,16%,?,?,2µM*,?,10µM*
Cc1ccc(C(C(=O)NC2CCCCC2)N(Cc2ccco2)C(=O)Cn2cnc3ccccc32)cc1 (configuration not stated),-3%,-24%,-6%,1%,-2%,-6%
COc1ccc(C2(C(=O)Nc3ccc(C)cc3)CCOCC2)cc1,0%,-12%,-2%,8%,-1%,·
CCOC(=O)c1ccc(-n2c(CN(CC)CC)nc3ccc([N+](=O)[O-])cc3c2=O)cc1,-2%,7%,10%,-3%,?,-16%
CCOC(=O)c1cccc(NC(=O)c2cc(S(=O)(=O)N3CCCC3)cn2C)c1,·,·,·,·,0%,·
